Results filed as inconclusive are left out. Entries that show only a call come without a potency. Active and inactive are the calls of the source. Calls come from the whole dose curve; as a rule, active = well fitted inhibition curve with a large enough effect; inconclusive = small, poorly fitted or top-dose-only effect; inactive = flat fitted curve, though single readings scatter.
Columns and labels:
Assay in all cases: qHTS profiling for inhibitors of Plasmodium falciparum proliferation (AID 504749); note: nearly all actives have a fitted effect of over 60% in size
Settings in all cases: P. falciparum in erythrocytes, SYBR Green DNA, 72 h; series mostly up to 28.7 µM
C2A = test system: C2A
Procedure, shortened: (§1)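 P. falciparum-infected erythrocytes (0.3% parasitemia, 2.5% hematocrit) incubated with compound 72 h at 37 C, 5% CO2. Parasite DNA detected by SYBR Green after lysis, overnight at room temperature; normalised to 0.29 uM artemisinin and DMSO.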

CP192 = test system: CP192
Procedure, shortened: as §1

CP237 = test system: CP237
Procedure, shortened: as §1

CP250 = test system: CP250
Procedure, shortened: as §1

CP256 = test system: CP256
Procedure, shortened: as §1

CP268 = test system: CP268
Procedure, shortened: as §1

CP315 = test system: CP315
Procedure, shortened: as §1

Dd2 = test system: Dd2
Procedure, shortened: as §1

HB3 = test system: HB3
Procedure, shortened: as §1

JCK = test system: JCK
Procedure, shortened: as §1

P94_40 = test system: P94_40
Procedure, shortened: as §1

PC15 = test system: PC15
Procedure, shortened: as §1

PC49 = test system: PC49
Procedure, shortened: as §1

3D7 = test system: 3D7
Procedure, shortened: as §1

CP191 = test system: CP191
Procedure, shortened: as §1

CP194 = test system: CP194
Procedure, shortened: as §1

CP305 = test system: CP305
Procedure, shortened: as §1

SC27B = test system: SC27B
Procedure, shortened: as §1

TAB165 = test system: TAB165
Procedure, shortened: as §1

TAB113 = test system: TAB113
Procedure, shortened: as §1
Potency is the fitted concentration of half-maximal effect.

Compound	Potency (C2A)	Potency (CP192)	Potency (CP237)	Potency (CP250)	Potency (CP256)	Potency (CP268)	Potency (CP315)	Potency (Dd2)	Potency (HB3)	Potency (JCK)	Potency (P94_40)	Potency (PC15)	Potency (PC49)	Potency (3D7)	Potency (CP191)	Potency (CP194)	Potency (CP305)	Potency (SC27B)	Potency (TAB165)	Potency (TAB113)
COc1ccc(C(=O)/C(Br)=C/C(=O)O)cc1	inactive	inactive	inactive	inactive	inactive	inactive	inactive	inactive	inactive	inactive	inactive	inactive	inactive							
CC1=C(c2ccc(NN=C(C#N)C#N)cc2)NNC(=O)C1	inactive	inactive	inactive	inactive	inactive	inactive	inactive	inactive	inactive	inactive	inactive	inactive	inactive	inactive	inactive	inactive	inactive	inactive	inactive	
C[C@H](CN1c2ccccc2Sc2cccnc21)N(C)C			2 µM (active)					4.47 µM (active)	inactive				inactive					8.91 µM (active)	11.2 µM (active)	12.6 µM (active)
CCCSS/C(CCO)=C(/C)N(C=O)Cc1cnc(C)nc1N	inactive	inactive	inactive	inactive	inactive	inactive	inactive	inactive	inactive	inactive	inactive	inactive	inactive	inactive	inactive	inactive	inactive	inactive		inactive
C[N+]12CCCC[C@@H]1CCC(=C(c1cccs1)c1cccs1)C2 (some centres undefined)		10.7 µM (active)				15.1 µM (active)				10 µM (active)	7.94 µM (active)		10 µM (active)	12.6 µM (active)	8.91 µM (active)		10.7 µM (active)		12.6 µM (active)	11.2 µM (active)
C[C@@H]1CC2C3CCC4=CC(=O)C=C[C@]4(C)[C@@]3(F)[C@@H](O)C[C@]2(C)[C@@]1(O)C(=O)COC(=O)c1cccc(S(=O)(=O)O)c1 (some centres undefined)	inactive	inactive	inactive	inactive	inactive	inactive	inactive	inactive	inactive	inactive	inactive	inactive	inactive	inactive	inactive	inactive	inactive	inactive	inactive	inactive
Cc1c(C)c2c(c(C)c1O)CCC(C)(CCCC(C)CCCC(C)CCCC(C)C)O2 (centres undefined)	inactive	inactive	inactive	inactive	inactive	inactive	inactive		inactive	inactive	inactive	inactive	inactive	inactive	inactive	inactive	inactive	inactive	inactive	inactive
COc1ccc(S(=O)(=O)N2c3ccc(Cl)cc3[C@](O)(c3ccccc3Cl)[C@@H]2C(=O)N2CCC[C@H]2C(N)=O)cc1OC	inactive	inactive		inactive	inactive	inactive	inactive	inactive	inactive	inactive			inactive	inactive	inactive	inactive	inactive			inactive
CNC1CCc2cc(OC)c(OC)c(OC)c2-c2ccc(OC)c(=O)cc21 (centres undefined)	inactive	inactive		inactive	inactive	inactive	inactive		inactive	inactive	inactive	inactive	inactive		inactive	inactive	inactive	inactive	inactive	inactive
C[C@]12C=CC(=O)N[C@@H]1CC[C@@H]1C2CC[C@]2(C)C(C(=O)Nc3cc(C(F)(F)F)ccc3C(F)(F)F)CC[C@@H]12 (some centres undefined)	inactive	inactive	5.01 µM (active)	inactive	inactive			inactive			inactive	inactive		5.62 µM (active)	inactive	inactive		inactive		inactive
C#C[C@@]1(O)CC[C@@H]2[C@H]3CCC4=C/C(=N\O)CC[C@H]4[C@@H]3CC[C@]21CC	inactive	inactive	inactive	inactive	inactive	inactive	inactive	inactive	inactive	inactive	inactive	inactive	inactive	inactive	inactive		inactive	inactive	inactive	inactive
CCOC(=O)C(CCc1ccccc1)NC(C)C(=O)N1Cc2cc(OC)c(OC)cc2CC1C(=O)O (centres undefined)		inactive	inactive	inactive	inactive	inactive	inactive	inactive				10 µM (active)	11.2 µM (active)	inactive	inactive		inactive	7.08 µM (active)	7.08 µM (active)	inactive
CNC1=CN(O)C(c2ccccc2)=c2cc(Cl)ccc2=N1		4.26 µM (active)	inactive		inactive	4.26 µM (active)	1.9 µM (active)	inactive	inactive	inactive	5.62 µM (active)	inactive	inactive	1 µM (active)	0.1 µM (active)	4.26 µM (active)	1.69 µM (active)		4.47 µM (active)	2.82 µM (active)
C[C@]12CCC(=O)C=C1[C@@H]1C[C@H]1[C@H]1[C@@H]3[C@@H]4C[C@H]4[C@@]4(CCC(=O)O4)[C@@]3(C)CC[C@@H]12	inactive	inactive	inactive	inactive	inactive	inactive	inactive	inactive	inactive	inactive	inactive	inactive	inactive		inactive		inactive	inactive	inactive	inactive
CC(C)CCCC(C)C1CC(=O)C2=C3CCC4CC(O)CCC4(C)C3CCC21C (centres undefined)	inactive	inactive		inactive	inactive	inactive	inactive	12.6 µM (active)		inactive	inactive	inactive	inactive		inactive	inactive	inactive	inactive	inactive	
CC1(C)SC2[C@@H](N=CN3CCCCCC3)C(=O)N2[C@H]1C(=O)O (some centres undefined)	inactive	inactive	inactive	inactive		inactive	inactive	inactive	inactive	inactive		inactive	inactive	inactive	inactive	inactive	inactive	inactive		
CCN(CC)C(=O)[C@@]1(c2ccccc2)C[C@@H]1CN	inactive	inactive	inactive	inactive	inactive	inactive	inactive	inactive	inactive	inactive	inactive	inactive	inactive	inactive	inactive	inactive	inactive	inactive	inactive	inactive
CC1CCC(O)C/C1=C\C=C1/CCCC2(C)C1CCC2C(C)/C=C/C(C)C(C)C (centres undefined)	inactive	inactive	inactive	inactive	inactive	inactive	inactive	inactive	inactive	inactive		inactive	inactive		inactive	inactive	inactive	inactive	inactive	inactive
OC[C@@H](O)C(O[C@@H]1O[C@@H](CO)[C@H](O)[C@H](O)[C@H]1O)[C@H](O)[C@@H](O)CO (some centres undefined)		inactive	inactive	inactive	inactive	inactive	inactive	inactive	inactive	inactive	inactive	inactive	inactive	inactive	inactive	inactive	inactive	inactive	inactive	inactive
CC(=O)O[C@]1(C(C)=O)CCC2C3CCC4=CC(=O)CCC4(C)C3(F)C(O)CC21C (some centres undefined)	inactive	inactive	inactive	inactive	inactive	inactive	inactive	inactive	inactive	inactive	inactive	inactive	inactive	inactive	inactive	inactive	inactive	inactive	inactive	inactive
C=C1/C(=C\C=C2/CCC[C@]3(C)[C@@H]([C@H](C)/C=C/[C@@H](O)C4CC4)CC[C@@H]23)C[C@@H](O)C[C@@H]1O	inactive	inactive	inactive		inactive	inactive	inactive	inactive	inactive	inactive		inactive	inactive	inactive	inactive	inactive	inactive	inactive		inactive
COc1cc(/C=C2\CCC/C(=C\c3ccc(O)c(OC)c3)C2=O)ccc1O			14.1 µM (active)	10 µM (active)			19 µM (active)	11.2 µM (active)	12.6 µM (active)	10 µM (active)	12.6 µM (active)	12.6 µM (active)	11.2 µM (active)	11.2 µM (active)	10 µM (active)			11.2 µM (active)	12.6 µM (active)	8.91 µM (active)
C=C1C(n2cnc3c(=O)[nH]c(N)nc32)C[C@H](O)[C@H]1CO (some centres undefined)	inactive	inactive	inactive				inactive	inactive	inactive	inactive	inactive				inactive	inactive		inactive	inactive	inactive
CCC(C)C(N)C(=O)O (centres undefined)	inactive	inactive	inactive	inactive	inactive	inactive	inactive	inactive	inactive	inactive	inactive	inactive	inactive	inactive	inactive	inactive	inactive	inactive	inactive	inactive
C/C=C1/NN(CCCN2CCN(c3cccc(Cl)c3)CC2)C(=O)N1CCOc1ccccc1	inactive	inactive		inactive	inactive	inactive	inactive		inactive	inactive	inactive	inactive	inactive	inactive		inactive	inactive	inactive		inactive
C=C(CC[C@@H](C)[C@H]1CCC2[C@]1(C)CC[C@]13C[C@@]14CCC(OC(=O)/C=C/c1ccc(O)c(OC)c1)C(C)(C)[C@@H]4CC[C@@]23C)C(C)C (some centres undefined)	inactive	inactive	inactive	inactive	inactive	inactive	inactive	inactive	inactive	inactive	inactive	inactive	inactive	inactive	inactive	inactive	inactive	inactive	inactive	inactive
CC(C)(C)NC[C@H](O)CSc1nc(-c2ccc(C(N)=O)s2)cs1	inactive	inactive	inactive	inactive	inactive	inactive	inactive	inactive	inactive	inactive	inactive	inactive	inactive	inactive	inactive	inactive	inactive	inactive	inactive	
